{"source": "PubChem BioAssay AID588726", "about": "(The Scripps Research Institute Molecular Screening Center, 2011)", "note": "Out of some 360,000 compounds screened, about 8,200 (2.3%) were called active. The entries come from a sample that favours actives as a whole. Unmarked numbers belong to inactive results. Rule as the data show it: active = inhibition above about 27%; inactive = the rest."}
{"target": "Fructose-bisphosphate aldolase (Mycobacterium tuberculosis (strain ATCC 25618 / H37Rv)) (UniProt P9WQA3)", "sequence (P9WQA3 whole entry, looked up)": "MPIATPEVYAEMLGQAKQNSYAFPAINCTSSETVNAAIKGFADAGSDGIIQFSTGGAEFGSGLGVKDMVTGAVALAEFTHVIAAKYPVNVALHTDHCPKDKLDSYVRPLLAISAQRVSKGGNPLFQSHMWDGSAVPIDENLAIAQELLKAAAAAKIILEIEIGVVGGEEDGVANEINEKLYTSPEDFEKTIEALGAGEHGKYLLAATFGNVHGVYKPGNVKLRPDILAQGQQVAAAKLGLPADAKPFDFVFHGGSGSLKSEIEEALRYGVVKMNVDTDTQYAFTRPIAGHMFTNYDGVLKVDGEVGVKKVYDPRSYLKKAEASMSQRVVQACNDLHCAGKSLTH", "test": "M. tuberculosis aldolase activity blockers – biochemical, fluorescence, strain H37Rv, primary screen (AID 588726);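 also: 0% = vehicle and 100% = reference inhibitor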", "conditions": "purified M. tuberculosis FBA, fluorescence read-out, at 1 µM, stronger effect = higher value"}
{"smiles": "CCOC(=O)N1CCN(C(=O)c2ccc3c(c2)N(Cc2ccc(C)cc2)CCS3)CC1", "inhibition": "7.61%"}
{"smiles": "CCCNc1ncnc2sc(C)c(C)c12", "inhibition": "2.22%"}
{"smiles": "Nc1scc(-c2ccncc2)c1Cl", "inhibition": "-1.39%"}
{"smiles": "Cc1cccn2c(=O)c3cc(C(=O)NCCN4CCOCC4)c(=N)n(Cc4cccnc4)c3nc12", "inhibition": "131% (active)"}
{"smiles": "O=C(NCc1cccc(Cl)c1)C1CCN(c2nnc(N3CCCC3=O)s2)CC1", "inhibition": "-1.53%"}
{"smiles": "COCCN(CCOC)c1nc(N)c2c(N)nc3c(c2c1C#N)CC(=O)N3Cc1ccc(Cl)cc1", "inhibition": "32.8% (active)"}
{"smiles": "CCN(CC(=O)Nc1cc(Cl)ccc1C)C(=O)CSCc1ccccc1", "inhibition": "1.52%"}
{"smiles": "O=C(COC(=O)CNS(=O)(=O)c1ccc(F)c(F)c1F)NC1CCCC1", "inhibition": "-3.58%"}
{"smiles": "C=C(C)Cn1c(C)cc(C)c(S(=O)(=O)c2ccccc2C)c1=O", "inhibition": "-0.53%"}
{"smiles": "Cc1ccc(-c2ccnc3nc(Sc4ncc(C(F)(F)F)cc4Cl)nn23)cc1", "inhibition": "25.2%"}
{"smiles": "CC1CCCCC1NC(=O)CO/N=C/c1ccc(OC(F)F)cc1", "note": "(centres undefined)", "inhibition": "-0.83%"}
{"smiles": "Cc1cc(=O)oc2c(C)c(OCC(=O)N3CCN(Cc4ccc5c(c4)OCO5)CC3)ccc12", "inhibition": "20.6%"}
{"smiles": "Cc1cccc(NC(=O)Cc2ccc(Br)cc2)n1", "inhibition": "-1.42%"}
{"smiles": "Cc1ccc(C)c(-n2cc(CN3CCN(C(=O)c4ncn[nH]4)CC3)c(-c3ccccc3)n2)c1", "inhibition": "-1.74%"}
{"smiles": "Cc1cc(Cl)c2oc(C(=O)N(C)C(C)c3ccccn3)c(C)c2c1", "note": "(centres undefined)", "inhibition": "5.49%"}
{"smiles": "CCCCC(=O)Nc1ccc(C(=O)NCCCn2ccnc2)cc1", "inhibition": "-1.64%"}
{"smiles": "COc1cccc(NC(=O)CN(C)C(=O)Cc2ccc(Cl)cc2Cl)c1", "inhibition": "-2.96%"}
{"smiles": "Cc1cccc(C(=O)C(O)(c2ccccc2)C2CCCCC2=O)c1", "note": "(centres undefined)", "inhibition": "3.06%"}
{"smiles": "O=C(CCC1CCN(C(=O)c2cccc(Cl)c2F)CC1)Nc1ccccc1", "inhibition": "-0.26%"}
{"smiles": "COc1ccc([C@H]2N[C@]3(CCCN(Cc4ccco4)C3=O)[C@H]3C(=O)N(C)C(=O)[C@@H]23)cc1", "inhibition": "-1.27%"}
{"smiles": "O=c1c(-c2ccccc2)coc2c(CN3CCOCC3)c(O)ccc12", "inhibition": "36.3% (active)"}
{"smiles": "CCOC(=O)c1cnc(COc2ccccc2Cl)[nH]c1=O", "inhibition": "3.61%"}
{"smiles": "CCc1nnc(NC(=O)CSc2nc3ccccc3c(=O)n2CCCOC)s1", "inhibition": "-4.95%"}
{"smiles": "CCOc1ccccc1C1CC(c2ccc(Cl)cc2)Nc2nc(N)nn21", "note": "(centres undefined)", "inhibition": "4.25%"}
{"smiles": "COc1ccc(NC(=O)c2cc3nc(-c4ccccc4)cc(C)n3n2)cc1OC", "inhibition": "1.45%"}
{"smiles": "Cc1cnc(C(=O)OCC(=O)N2CCc3ccccc32)cn1", "inhibition": "69% (active)"}
{"smiles": "Cc1nc2ccccc2cc1O", "inhibition": "116% (active)"}
{"smiles": "Cc1ccc(C2CCN(C(=S)Nc3cccc(Cl)c3)C2)cc1", "note": "(centres undefined)", "inhibition": "-1.23%"}
{"smiles": "Cc1nc2ccc(NC(=O)N3CCC(c4ccccc4)C3)cc2nc1C", "note": "(centres undefined)", "inhibition": "72.4% (active)"}
{"smiles": "COC(=O)c1sc(N)c(C(=O)OC)c1COC(=O)CNS(=O)(=O)c1ccc(C)cc1", "inhibition": "1.77%"}
{"smiles": "COc1ccc(C(C)=O)cc1CSc1nc2nc(C)cc(C)n2n1", "inhibition": "-0.02%"}
{"smiles": "COc1ccc(N2CCN(C(=O)COc3ccc4c(C)cc(=O)oc4c3)CC2)cc1", "inhibition": "14.8%"}
{"smiles": "COc1ccccc1N1N=C(c2cccs2)CC1c1ccccc1", "note": "(centres undefined)", "inhibition": "39.5% (active)"}
{"smiles": "CCOC(=O)C1CCN(Cc2c(C(=O)N3CCOCC3)nc3c(C)cccn23)CC1", "inhibition": "8.49%"}
{"smiles": "COc1ccc(N)c(C)c1", "inhibition": "1.98%"}
{"smiles": "O=c1[nH]c(-c2ccccc2)c(-c2ccccc2)[nH]1", "inhibition": "133% (active)"}
{"smiles": "COc1ccc(OCCNC(=O)c2cc(C3CC3)nc3c2cnn3C(C)C)cc1", "inhibition": "7.43%"}
{"smiles": "O=C(OCC(=O)N1CCCC1=O)c1cc(S(=O)(=O)N2CCOCC2)ccc1Cl", "inhibition": "-0.38%"}
{"smiles": "Cc1nn(-c2ccccc2)nc1C(=O)OCC(=O)N1CCCCC1C", "note": "(centres undefined)", "inhibition": "31.5% (active)"}
{"smiles": "COc1ccc(C)cc1NC(=O)CSc1nnc2ccc(-c3ccccn3)nn12", "inhibition": "5.79%"}
{"smiles": "Cc1ccccc1NC(=O)c1ccc(COc2ccc3c(C)cc(=O)oc3c2)cc1", "inhibition": "11.9%"}
{"smiles": "O=C(CN(C(=O)c1csnn1)c1ccc(Br)cc1)NC1CCCC1", "inhibition": "2.14%"}
{"smiles": "CN(C)Cc1c(O)ccc2c(=O)c(-c3ccccc3Cl)coc12", "inhibition": "96.3% (active)"}
{"smiles": "Cc1ccccc1Nc1c(-c2ccccc2)nc2ncccn12", "inhibition": "2.19%"}
{"smiles": "COC(=O)C1=C(C)N(C)C(=S)NC1c1cc(OC)ccc1OC", "note": "(centres undefined)", "inhibition": "2.6%"}
{"smiles": "COC(=O)c1c(-c2ccsc2)oc2ccc(-c3cc(OC)c(OC)c(OC)c3)cc12", "inhibition": "27.6% (active)"}
{"smiles": "CCCCNc1c(-c2cccc(Sc3ccc(OC)cc3)c2)nc2ccccn12", "inhibition": "40.1% (active)"}
{"smiles": "CCOc1c2ccc(C(=O)NC3CCCc4ccccc43)cc2nn1CC", "note": "(centres undefined)", "inhibition": "42.8% (active)"}
{"smiles": "C#CCSc1nnc(-c2sc3ccccc3c2Cl)o1", "inhibition": "4.19%"}
{"smiles": "O=C(Cc1coc2ccc3ccccc3c12)NCc1cccs1", "inhibition": "0.72%"}
{"smiles": "COc1cc(C2NC(=O)NC(c3ccccc3)=C2C(C)=O)c(Br)cc1OCC(N)=O", "note": "(centres undefined)", "inhibition": "1.26%"}
{"smiles": "CC(=O)c1cnn(-c2cc(Oc3ccc(F)cc3)ncn2)c1C", "inhibition": "2.98%"}
{"smiles": "Cc1cc(=O)oc2cc(NC(=O)C3CC(=O)N(Cc4ccccc4)C3)ccc12", "note": "(centres undefined)", "inhibition": "68.5% (active)"}
{"smiles": "Cc1cc(=O)n2nc(N3CCCC3C(=O)NCCCN3CC(C)CC(C)C3)sc2n1", "note": "(centres undefined)", "inhibition": "3.34%"}
{"smiles": "CC(C)N1C(=S)SC(C)(C)C1n1oc(=O)n(-c2ccc(Cl)c(Cl)c2)c1=O", "note": "(centres undefined)", "inhibition": "1.39%"}
{"smiles": "CCc1cc(=O)oc2c(C)c(OCC(=O)NCCN3CCOCC3)ccc12", "inhibition": "18%"}
{"smiles": "CSCCC(NC(=O)c1ccco1)C(=O)NCCc1ccc(F)cc1", "note": "(centres undefined)", "inhibition": "0.46%"}
{"smiles": "CCCc1cc(=O)oc2c(C)c(OCC(=O)NCc3ccccn3)ccc12", "inhibition": "0.52%"}
{"smiles": "CCOC(=O)Cc1ncccc1C(=O)Nc1ccc(OC)cc1", "inhibition": "-0.27%"}
{"smiles": "COc1ccc(S(=O)(=O)Nc2cccc3c2O[C@H](CN(C)S(=O)(=O)c2ccc(OC)cc2)[C@@H](C)CN([C@H](C)CO)C3=O)cc1", "inhibition": "0.3%"}
{"smiles": "Cc1ccc(NC(=O)COC(=O)CN2CCSC2=O)cc1F", "inhibition": "-1.26%"}
{"smiles": "Cc1ccc(S(=O)(=O)N2CCN(C(=O)c3ccccc3-c3nc4ccccc4s3)CC2)c(C)c1", "inhibition": "1.65%"}
{"smiles": "COC(=O)[C@H]1C[C@H](OC(=O)NCc2ccccc2)[C@@]2(O)CN(S(=O)(=O)c3ccc(C)cc3)CC2[C@H]1C(=O)OC", "note": "(some centres undefined)", "inhibition": "0.56%"}
{"smiles": "COc1ccc(-c2nc3ccccc3n2CCC(C)C)cc1OC", "inhibition": "5.55%"}
{"smiles": "Cc1ccc(-c2nc(C#N)c(NCCCn3ccnc3)o2)cc1", "inhibition": "71.6% (active)"}
{"smiles": "COc1ccc(N2CCN(C(=O)CSc3nnc4ncccn34)CC2)cc1", "inhibition": "-2.52%"}
{"smiles": "COc1ccc(CCN(Cc2cc3cccc(C)c3[nH]c2=O)C(=O)N2CCCC2)cc1OC", "inhibition": "0.64%"}
{"smiles": "CCCCCCN1C[C@H](O)[C@@H](n2cc(C3CC3)nn2)C[C@@H]1c1ccc(Cl)cc1", "inhibition": "0.57%"}
{"smiles": "Fc1ccc(N2N=C(c3cccs3)CC2c2ccco2)c(F)c1", "note": "(centres undefined)", "inhibition": "102% (active)"}
{"smiles": "CC(=O)Nc1ccc(S(=O)(=O)Nc2ccc(-c3ccc4nnc(C)n4n3)cc2)cc1", "inhibition": "-1.85%"}
{"smiles": "CC(=O)N1C(=O)C2(Nc3ccccc3N2)c2ccccc21", "inhibition": "6.98%"}
{"smiles": "COc1ccc(CCN2CC(C(=O)OCC(=O)NCc3ccccc3Cl)CC2=O)cc1OC", "note": "(centres undefined)", "inhibition": "-0.32%"}
{"smiles": "O=C(COc1ccc2c(c1)CCC2)N1CCN(c2ccc(F)cc2)CC1", "inhibition": "-1.29%"}
{"smiles": "CNc1cncc(-c2ccc(NS(C)(=O)=O)cc2)n1", "inhibition": "174% (active)"}
{"smiles": "CC1(C(=O)NCc2cccc3ccccc23)CCN1Cc1ccc(-c2ccccc2)o1", "note": "(centres undefined)", "inhibition": "2.7%"}
{"smiles": "O=C1C(=O)N(c2ccccc2)C(c2ccccc2)C1c1ccccc1", "note": "(centres undefined)", "inhibition": "53% (active)"}
{"smiles": "COc1ccccc1NC(=O)COC(=O)CNC(=O)C1CCCCC1", "inhibition": "2.67%"}
{"smiles": "COCc1cc(=O)n2[nH]c(C)c(-c3ccccc3)c2n1", "inhibition": "102% (active)"}
{"smiles": "CC1(C(=O)NCc2ccc(F)c(F)c2)Cc2c(-c3ccc4c(c3)OCO4)ccnc2O1", "note": "(centres undefined)", "inhibition": "44.6% (active)"}
{"smiles": "O=C(O)C1CCC(CNS(=O)(=O)c2ccc(Br)cc2)CC1", "note": "(centres undefined)", "inhibition": "0.74%"}
{"smiles": "C[C@H]1CN([C@@H](C)CO)C(=O)c2cc(Br)cnc2O[C@H]1CN(C)S(=O)(=O)c1cccs1", "inhibition": "27.8% (active)"}
{"smiles": "Cn1c(=O)c(Sc2ccc(Cl)cc2)c(O)c2ccccc21", "inhibition": "2%"}
{"smiles": "COc1ccc(-c2coc3c(C(=O)NC(C)C)cccc23)c(C)c1", "inhibition": "-2.36%"}
{"smiles": "CSc1c(SCc2ccccc2)cnn(Cc2ccccc2)c1=O", "inhibition": "-0.17%"}
{"smiles": "Cc1ccc(NC(=O)Cc2nc(COC(=O)C(C)NS(=O)(=O)c3ccc(C)cc3)cs2)cc1", "note": "(centres undefined)", "inhibition": "3.71%"}
{"smiles": "Cn1nc(C(C)(C)C)c([N+](=O)[O-])c1C(N)=O", "inhibition": "1.86%"}
{"smiles": "CCCc1cc(=O)[nH]c(SCc2cc(=O)oc3c(C)c(C)ccc23)n1", "inhibition": "-1.06%"}
{"smiles": "Nc1ncnc2c1ncn2[C@@H]1O[C@H](C(=O)N2CCCN(Cc3ccccc3F)CC2)[C@@H](O)[C@H]1O", "inhibition": "-2.6%"}
{"smiles": "Cc1ccc2nc(-c3ccc(NC(=O)c4cccnc4)cc3)oc2c1", "inhibition": "-7.14%"}
{"smiles": "COc1ccc(OC)c(CN2C(=O)CCC2(C)C(=O)NC2CCCCCC2)c1", "note": "(centres undefined)", "inhibition": "-0.66%"}
{"smiles": "COc1ccc(CNC(=O)COC(=O)/C=C/c2ccc(S(=O)(=O)N3CCOCC3)cc2)cc1", "inhibition": "-5.75%"}
{"smiles": "NS(=O)(=O)c1ccc(CCNC(=O)CNC(=O)Cc2ccccc2)cc1", "inhibition": "4.09%"}
{"smiles": "COc1cc2c(cc1OC)C(Nc1ccc(S(N)(=O)=O)cc1)=NC(C)(C)C2", "inhibition": "0.94%"}
{"smiles": "O=C(NC1CCCC1)C1CC(=O)N(c2ccc(F)cc2)C1", "note": "(centres undefined)", "inhibition": "-3.06%"}
